Six compounds from ChEMBL document CHEMBL1961873, “Compounds: GSK PKIS; Assays: Nanosyn kinase panel” (2012) can be followed below.

In general, inhibition refers to the drop in the measured response relative to a control, in per cent.

Each structure is given as a SMILES string.

The target in test [1] is Serine/threonine-protein kinase pim-2 (Homo sapiens) (UniProt Q9P1W9). To be noted: at 1 µM.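 Note: each value is a mean of the inhibition measurements against the kinase.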
Test [2] addresses Serine/threonine-protein kinase pim-3 (Homo sapiens) (UniProt Q86V86). To be noted: at 0.1 µM.
The target is the same in test [3]. To be noted: at 1 µM.
Test [4] deals with T1, MAP kinase-activated protein kinase 5 (Homo sapiens) (UniProt Q8IW41).
T1 sequence (whole entry): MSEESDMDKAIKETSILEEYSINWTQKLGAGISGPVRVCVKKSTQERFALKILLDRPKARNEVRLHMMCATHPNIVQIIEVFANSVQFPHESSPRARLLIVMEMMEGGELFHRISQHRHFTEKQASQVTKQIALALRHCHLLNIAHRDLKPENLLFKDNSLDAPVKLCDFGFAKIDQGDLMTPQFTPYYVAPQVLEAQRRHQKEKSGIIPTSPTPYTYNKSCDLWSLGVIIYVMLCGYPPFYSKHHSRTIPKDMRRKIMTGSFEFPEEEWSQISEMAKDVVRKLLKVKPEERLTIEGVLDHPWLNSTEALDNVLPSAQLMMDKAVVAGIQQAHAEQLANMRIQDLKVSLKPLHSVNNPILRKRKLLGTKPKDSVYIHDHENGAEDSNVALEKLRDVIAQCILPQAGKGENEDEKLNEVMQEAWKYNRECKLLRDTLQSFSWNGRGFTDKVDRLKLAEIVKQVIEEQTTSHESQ
Conditions: at 0.1 µM.

Test [5] concerns the target T1, MAP kinase-activated protein kinase 5 (Homo sapiens). To be noted: at 1 µM.
Test [6] deals with Serine/threonine-protein kinase SIK1 (Homo sapiens) (UniProt P57059). Conditions: at 0.1 µM.
For test [7] the target is unchanged. Conditions: at 1 µM.
In test [8] the target is Serine/threonine-protein kinase SIK2 (Homo sapiens) (UniProt Q9H0K1). Conditions: at 0.1 µM.
Test [9] has the same target. Conditions: at 1 µM.
Test [10] has as its target T2, Serine/threonine-protein kinase TBK1 (Homo sapiens) (UniProt Q9UHD2).
T2 sequence (whole entry): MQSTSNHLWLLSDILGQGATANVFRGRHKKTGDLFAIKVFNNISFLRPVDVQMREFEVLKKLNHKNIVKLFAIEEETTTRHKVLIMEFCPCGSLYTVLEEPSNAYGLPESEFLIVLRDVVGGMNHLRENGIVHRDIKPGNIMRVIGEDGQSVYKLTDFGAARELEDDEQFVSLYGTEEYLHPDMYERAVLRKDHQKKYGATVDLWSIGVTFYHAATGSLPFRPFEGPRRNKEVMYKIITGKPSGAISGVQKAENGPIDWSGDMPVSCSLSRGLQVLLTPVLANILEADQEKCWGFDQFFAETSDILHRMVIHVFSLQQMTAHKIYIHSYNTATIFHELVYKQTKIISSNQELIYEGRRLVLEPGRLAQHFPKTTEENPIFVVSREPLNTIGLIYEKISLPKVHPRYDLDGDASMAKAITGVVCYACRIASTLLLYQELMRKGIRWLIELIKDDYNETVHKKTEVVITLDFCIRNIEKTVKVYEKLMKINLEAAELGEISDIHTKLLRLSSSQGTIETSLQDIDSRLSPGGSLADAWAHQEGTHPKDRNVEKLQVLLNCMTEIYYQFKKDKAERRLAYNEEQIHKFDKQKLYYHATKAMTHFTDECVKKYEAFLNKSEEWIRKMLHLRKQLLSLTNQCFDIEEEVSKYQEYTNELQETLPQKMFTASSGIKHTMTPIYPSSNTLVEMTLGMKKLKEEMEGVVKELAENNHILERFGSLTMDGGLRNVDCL
Conditions: at 0.1 µM.

The target of test [11] is T2, Serine/threonine-protein kinase TBK1 (Homo sapiens). To be noted: at 1 µM.
Test [12] concerns the target T3, Testis-specific serine/threonine-protein kinase 1 (Homo sapiens) (UniProt Q9BXA7).
T3 sequence (whole entry): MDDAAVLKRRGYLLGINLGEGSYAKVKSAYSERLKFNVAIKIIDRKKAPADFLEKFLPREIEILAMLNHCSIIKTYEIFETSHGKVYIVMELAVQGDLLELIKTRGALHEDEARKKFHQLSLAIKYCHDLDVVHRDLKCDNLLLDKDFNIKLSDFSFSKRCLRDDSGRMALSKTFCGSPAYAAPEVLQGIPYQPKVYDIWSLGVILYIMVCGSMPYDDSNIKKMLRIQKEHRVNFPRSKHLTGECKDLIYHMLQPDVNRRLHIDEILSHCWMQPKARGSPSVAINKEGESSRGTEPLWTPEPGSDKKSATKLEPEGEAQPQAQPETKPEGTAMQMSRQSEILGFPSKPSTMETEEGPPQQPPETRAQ
Conditions: at 0.1 µM.

Test [13] has as its target T3, Testis-specific serine/threonine-protein kinase 1 (Homo sapiens). To be noted: at 1 µM.
The target of test [14] is T4, Testis-specific serine/threonine-protein kinase 2 (Homo sapiens) (UniProt Q96PF2).
T4 sequence (whole entry): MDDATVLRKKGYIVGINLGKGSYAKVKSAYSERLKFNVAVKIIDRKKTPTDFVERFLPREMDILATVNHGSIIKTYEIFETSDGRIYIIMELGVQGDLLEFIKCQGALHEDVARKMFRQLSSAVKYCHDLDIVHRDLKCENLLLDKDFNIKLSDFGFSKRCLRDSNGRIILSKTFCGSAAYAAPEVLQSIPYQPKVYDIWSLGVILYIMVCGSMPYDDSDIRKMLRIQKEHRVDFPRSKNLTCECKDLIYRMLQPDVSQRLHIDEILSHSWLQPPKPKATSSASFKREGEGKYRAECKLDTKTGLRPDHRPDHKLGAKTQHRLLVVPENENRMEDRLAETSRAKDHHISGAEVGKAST
To be noted: at 0.1 µM.

The target in test [15] is T4, Testis-specific serine/threonine-protein kinase 2 (Homo sapiens). Conditions: at 1 µM.
The target in test [16] is Casein kinase I isoform alpha (Homo sapiens) (UniProt P48729). To be noted: at 0.1 µM.
For test [17] the target is unchanged. To be noted: at 1 µM.
Test [18] has as its target Casein kinase I isoform gamma-1 (Homo sapiens) (UniProt Q9HCP0). To be noted: at 0.1 µM.
Test [19] shares this target. To be noted: at 1 µM.
The target in test [20] is Casein kinase I isoform gamma-2 (Homo sapiens) (UniProt P78368). To be noted: at 0.1 µM.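 Note: values are mean inhibition figures reported as part of the GSK PKIS dataset.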
Casein kinase I isoform gamma-2 (Homo sapiens), sequence (P78368 whole entry, looked up, canonical isoform): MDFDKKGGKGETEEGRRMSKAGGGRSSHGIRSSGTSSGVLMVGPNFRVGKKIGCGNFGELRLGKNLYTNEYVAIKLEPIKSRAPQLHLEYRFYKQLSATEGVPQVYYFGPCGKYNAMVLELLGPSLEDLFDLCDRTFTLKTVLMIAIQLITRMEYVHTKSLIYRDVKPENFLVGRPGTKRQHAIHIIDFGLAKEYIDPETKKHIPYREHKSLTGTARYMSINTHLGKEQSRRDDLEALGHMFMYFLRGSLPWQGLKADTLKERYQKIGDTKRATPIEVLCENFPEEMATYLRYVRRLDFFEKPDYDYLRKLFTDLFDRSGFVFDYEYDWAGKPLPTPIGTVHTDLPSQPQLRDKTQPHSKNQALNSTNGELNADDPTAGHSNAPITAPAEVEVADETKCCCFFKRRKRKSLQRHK

Serine/threonine-protein kinase pim-2 (Homo sapiens), sequence (Q9P1W9 whole entry, looked up): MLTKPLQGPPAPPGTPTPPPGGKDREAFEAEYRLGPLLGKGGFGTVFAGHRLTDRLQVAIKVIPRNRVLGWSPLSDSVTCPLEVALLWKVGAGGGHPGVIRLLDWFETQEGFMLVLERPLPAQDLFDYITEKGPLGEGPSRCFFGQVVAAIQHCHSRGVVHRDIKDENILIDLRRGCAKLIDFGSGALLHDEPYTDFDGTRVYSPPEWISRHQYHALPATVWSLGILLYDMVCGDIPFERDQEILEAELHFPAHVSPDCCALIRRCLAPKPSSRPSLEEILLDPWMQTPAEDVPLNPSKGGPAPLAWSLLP
Serine/threonine-protein kinase SIK1 (Homo sapiens), sequence (P57059 whole entry): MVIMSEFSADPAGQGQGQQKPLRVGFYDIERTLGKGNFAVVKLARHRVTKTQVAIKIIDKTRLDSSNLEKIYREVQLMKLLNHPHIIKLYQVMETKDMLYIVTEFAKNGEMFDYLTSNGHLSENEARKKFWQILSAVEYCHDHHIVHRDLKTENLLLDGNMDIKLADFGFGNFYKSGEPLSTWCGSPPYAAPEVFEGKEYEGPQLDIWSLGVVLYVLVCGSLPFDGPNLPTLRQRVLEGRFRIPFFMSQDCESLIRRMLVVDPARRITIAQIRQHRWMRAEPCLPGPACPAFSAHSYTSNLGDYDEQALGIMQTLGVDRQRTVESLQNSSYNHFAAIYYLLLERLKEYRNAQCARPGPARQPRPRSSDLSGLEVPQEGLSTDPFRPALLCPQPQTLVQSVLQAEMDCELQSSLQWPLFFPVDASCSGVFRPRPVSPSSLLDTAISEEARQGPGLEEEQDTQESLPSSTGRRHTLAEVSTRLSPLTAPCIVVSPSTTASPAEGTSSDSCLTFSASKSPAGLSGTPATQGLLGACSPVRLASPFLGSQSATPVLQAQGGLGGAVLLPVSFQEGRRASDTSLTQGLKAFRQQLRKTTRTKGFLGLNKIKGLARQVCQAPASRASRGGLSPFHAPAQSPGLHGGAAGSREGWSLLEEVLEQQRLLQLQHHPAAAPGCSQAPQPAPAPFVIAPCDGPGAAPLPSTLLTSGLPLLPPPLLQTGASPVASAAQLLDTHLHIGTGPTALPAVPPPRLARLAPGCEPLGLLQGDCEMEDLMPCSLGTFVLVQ
Serine/threonine-protein kinase SIK2 (Homo sapiens), sequence (Q9H0K1 whole entry, looked up): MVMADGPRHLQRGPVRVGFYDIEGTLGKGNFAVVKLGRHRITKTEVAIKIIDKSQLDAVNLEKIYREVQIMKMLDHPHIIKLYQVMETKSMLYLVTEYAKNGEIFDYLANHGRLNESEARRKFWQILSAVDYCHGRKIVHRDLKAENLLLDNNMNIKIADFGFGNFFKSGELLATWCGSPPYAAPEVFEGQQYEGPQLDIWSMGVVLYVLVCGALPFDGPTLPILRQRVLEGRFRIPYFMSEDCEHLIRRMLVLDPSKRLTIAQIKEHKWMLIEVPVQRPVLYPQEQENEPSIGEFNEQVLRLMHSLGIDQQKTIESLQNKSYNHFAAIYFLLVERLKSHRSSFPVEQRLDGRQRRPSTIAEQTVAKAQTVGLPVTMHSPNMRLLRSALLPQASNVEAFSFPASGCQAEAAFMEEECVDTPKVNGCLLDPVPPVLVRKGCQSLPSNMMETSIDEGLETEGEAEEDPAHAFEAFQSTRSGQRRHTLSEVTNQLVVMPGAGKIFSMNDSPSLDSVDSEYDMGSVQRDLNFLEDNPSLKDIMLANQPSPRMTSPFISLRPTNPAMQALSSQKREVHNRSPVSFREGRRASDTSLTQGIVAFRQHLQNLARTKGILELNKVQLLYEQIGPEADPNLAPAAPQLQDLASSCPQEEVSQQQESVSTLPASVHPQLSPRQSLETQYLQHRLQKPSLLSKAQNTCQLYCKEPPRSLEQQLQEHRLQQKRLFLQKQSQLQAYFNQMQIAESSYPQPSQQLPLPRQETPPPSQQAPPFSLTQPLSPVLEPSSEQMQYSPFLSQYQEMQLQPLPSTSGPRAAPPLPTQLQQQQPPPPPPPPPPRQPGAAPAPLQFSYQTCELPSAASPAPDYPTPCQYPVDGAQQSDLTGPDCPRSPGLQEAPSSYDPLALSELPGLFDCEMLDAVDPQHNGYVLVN
Casein kinase I isoform alpha (Homo sapiens), sequence (P48729 2-337 limits assumed): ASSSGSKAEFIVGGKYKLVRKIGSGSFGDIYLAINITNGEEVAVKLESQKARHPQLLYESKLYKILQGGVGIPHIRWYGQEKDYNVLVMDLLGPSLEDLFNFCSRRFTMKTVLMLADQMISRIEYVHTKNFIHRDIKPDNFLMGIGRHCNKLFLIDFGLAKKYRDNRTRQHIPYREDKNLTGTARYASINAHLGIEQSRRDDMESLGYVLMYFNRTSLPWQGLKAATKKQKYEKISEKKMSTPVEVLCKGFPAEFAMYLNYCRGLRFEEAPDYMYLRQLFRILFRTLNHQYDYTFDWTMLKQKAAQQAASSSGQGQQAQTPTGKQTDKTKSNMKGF
Casein kinase I isoform gamma-1 (Homo sapiens), sequence (Q9HCP0 whole entry, looked up, canonical isoform): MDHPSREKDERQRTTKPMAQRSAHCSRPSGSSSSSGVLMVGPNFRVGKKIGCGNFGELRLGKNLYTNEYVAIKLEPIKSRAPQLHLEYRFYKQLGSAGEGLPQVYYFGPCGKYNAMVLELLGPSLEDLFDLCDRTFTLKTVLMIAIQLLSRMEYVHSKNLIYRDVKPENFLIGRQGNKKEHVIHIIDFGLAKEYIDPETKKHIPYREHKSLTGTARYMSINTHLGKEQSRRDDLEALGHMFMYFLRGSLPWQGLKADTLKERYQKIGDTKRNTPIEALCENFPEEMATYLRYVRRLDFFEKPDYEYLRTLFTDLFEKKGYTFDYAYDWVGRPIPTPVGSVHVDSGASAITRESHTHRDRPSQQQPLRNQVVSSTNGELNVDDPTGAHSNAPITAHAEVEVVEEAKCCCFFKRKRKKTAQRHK

For the compound `O=S(=O)(CCNCc1ccc(-c2ccc3ncnc(Nc4ccc(OCc5cccc(F)c5)c(Cl)c4)c3c2)o1)c1ccccc1`, the inhibition in test [1] was 0.58%; in [2], -0.16%; in test [3], 1.33%; in test [4], 2.07%; in [5], 2.09%; in test [6], 3.17%. For the same compound, the inhibition worked out at 9.64% in [7]; 2.1% in [8]; 6.58% in test [9]; 4.82% in [10]; 5.89% in [11]; 4.61% in [12]. Moreover, the inhibition is 5.43% in [13]; 2.59% in test [14]; 3.64% in [15]; 4.43% in test [16]; 6.02% in test [17]; 4.93% in [18]. The inhibition is 6.77% in test [19] and 4.49% in [20].

For `COc1ccc(CNC(=O)c2ccc(-c3cc(-c4nnc(C)o4)ccc3C)cc2)cc1`, the inhibition in test [1] worked out at 3.03%; in test [2], 4.73%; in [3] it was 8.32%; in test [4], 2.76%; in test [5], 5.41%; in test [6], 1.54%. For the same compound, the inhibition in [7] came out at 2.92%; in test [8] it was 6.86%; in test [9], 6.77%; in test [10], 2.25%; in [11] it was 4.66%; in [12], 3.31%. The inhibition in test [13] was 6.39%; in test [14], 2.67%; in test [15], 6.58%; in test [16] it was -0.51%; in [17], 2.48%; in [18], 1.07%. Besides, the inhibition is -0.25% in [19] and 1.05% in test [20].

As to `CC(=O)Nc1cccc(C#Cc2cncnc2Nc2ccc(OCc3cccc(F)c3)c(Cl)c2)c1`, the inhibition in [1] was 1.31%; in test [2] it was 2.57%; in test [3] it was -1.69%; in [4] it was 0.16%; in test [5] it was -0.79%; in test [6], 4.24%. Moreover, the inhibition was found to be 2.15% in test [7]; 1.42% in test [8]; 1.44% in test [9]; 1.95% in [10]; 3.45% in [11]; 1.34% in test [12]. For the same compound, the inhibition in [13] is 0.24%; in [14], 0.06%; in [15], -1.88%; in [16], -1.79%; in test [17], 3.28%; in test [18] it was 2.22%. Besides, the values for the inhibition in [19] and in test [20] were 2% and 0.52%, respectively.

For the compound `NS(=O)(=O)c1ccc(N/N=C2\C(=O)Nc3ccc4ncccc4c32)cc1`, the inhibition in test [1] amounted to 9.88%; in test [2] it was 1.09%; in test [3], 12.5%; in [4] it was 1.52%; in test [5] it was 8.94%; in test [6], 2.74%. Besides, the inhibition in test [7] was 31.3%; in test [8], -0.54%; in test [9], 31.6%; in test [10] it was 7.16%; in [11], 50.4%; in test [12], 5.63%. The inhibition was determined as 34.9% in [13]; 0.69% in [14]; 4.1% in test [15]; 4.04% in test [16]; 21.3% in test [17]; 2.39% in test [18]. The inhibition in [19] worked out at 8.12%; in [20], 1.41%.

Regarding `CCn1c(-c2nonc2N)nc2ccccc21`, the inhibition in test [1] is 1.82%; in [2], -0.8%; in [3], 10.7%; in test [4], 0.58%; in test [5], -0.74%; in [6], 7.25%. For the same compound, the inhibition in [7] came to 7.65%; in test [8] it was 9.3%; in test [9], 1.28%; in test [10], 3.25%; in test [11], 3.36%; in [12], 2.04%. Further, the inhibition in [13] is 0.61%; in test [14], 0.97%; in [15] it was -0.93%; in test [16], 2.92%; in test [17], 3.37%; in [18], 1.61%. Besides, the inhibition turned out to be 3.25% in test [19] and 0.92% in test [20].

In the case of `COc1cc2ncn(-c3cc(OCc4ccccc4C(F)(F)F)c(C(=O)N(C)C)s3)c2cc1OC`, the inhibition in test [1] was 0.27%; in test [2], -0.34%; in test [3] it was 0.56%; in [4], 0.07%; in test [5], 0.04%; in test [6] it was 2.6%. Further, the inhibition in [7] came to 15.2%; in test [8], 4.39%; in [9], 9.54%; in test [10], 2.13%; in test [11] it was 0.81%; in [12], 1.76%. Besides, the inhibition in [13] was 1.34%; in [14], 0.13%; in [15], 0.32%; in [16], 0.11%; in test [17], 0.76%; in test [18] it was -0.13%. Besides, the inhibition in test [19] turned out to be 0.81%; in [20] it was 0.13%.
